# This excerpt belongs to a sample that is enriched for hits.
# Sm TGR inh = inhibitors of Schistosoma mansoni thioredoxin glutathione reductase | purified TGR, DTNB reduction, TNB absorbance 405 nm | Potency, µM (highest dose often 114 µM), usual class: inhibitors | AID 485364 | 360,000 tested, 3% active; note: nearly all actives have a fitted effect of over 60% in size
#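 TGR 20 nM + NADPH 100 uM (dispensed conc.), cpd preinc 15 min RT; start with NADPH (500 uM addition) then DTNB (15 mM addition). Kinetic TNB absorbance, 405 nm filter. Four-parameter Hill fit across titration.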
# Shiga toxin inh = blocks Shiga toxin action in Vero cells; 290,000 tested, 9.2% active; Vero cells, Shiga toxin protein synthesis inhibition reporter; inhibition, % at 38.7 µM; in the data active = inhibition mostly above about 28%, no sharp cut-off; inactive = mostly below about 43%
# FBPA Giardia inh = Giardia lamblia aldolase inhibition; purified Giardia FBPA; Potency, µM (top dose mostly 59.6 µM), most hits filed as inhibitors; 290,000 tested, 0.71% active; AID 2451; note: nearly all actives have a fitted effect of over 55% in size
# Target sequence (A8B2U2 whole entry, looked up): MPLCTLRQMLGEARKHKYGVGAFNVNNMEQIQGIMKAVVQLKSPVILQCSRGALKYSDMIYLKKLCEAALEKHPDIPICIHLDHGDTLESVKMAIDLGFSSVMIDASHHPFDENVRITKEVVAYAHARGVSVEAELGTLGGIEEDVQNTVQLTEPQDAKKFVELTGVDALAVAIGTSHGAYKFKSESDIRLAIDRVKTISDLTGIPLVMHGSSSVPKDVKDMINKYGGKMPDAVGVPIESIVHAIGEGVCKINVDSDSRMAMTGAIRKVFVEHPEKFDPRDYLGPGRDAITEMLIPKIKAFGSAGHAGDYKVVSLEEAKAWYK
#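 Giardia FBPA (40 nM reagent) was preincubated 10 min at RT with compound (up to 57.5 uM final), then substrate plus GAPDH/TPI/NAD/arsenate coupling system with diaphorase/resazurin was added; resorufin fluorescence (525/598 nm) was read after 20 min.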
# TbPYK inhibitor = T. brucei pyruvate kinase inhibition; Potency, µM (doses to about 76.8 µM), hits mostly inhibitors; TbPYK enzyme, Kinase-Glo Plus ATP luminescence, 45 min; 410,000 tested, 0.12% active; Q57TT1; note: nearly all actives have a fitted effect of over 50% in size
#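 Enzyme and substrate buffer are dispensed first and compound is pin-transferred. ADP at 130 uM final then starts the reaction, which runs 45 min at room temperature. Detection reagent is added for 10 min before luminescence is imaged.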
# Cycloheximide cs = affects cycloheximide protein synthesis inhibition readout, counter-screen; cell reporter, cycloheximide protein synthesis inhibition counterscreen; max response, %; 300,000 tested, 12% active; in the data active = max response mostly above about 13%, no sharp cut-off; inactive = mostly below about 14%; note: read at 38.3 µM for the half of the compounds with a filed dose
# LmPK inh = inhibitors of Leishmania mexicana pyruvate kinase; purified LmPK, Kinase-Glo ATP luminescence, 1 h; Potency, µM (highest dose often 57.5 µM), most hits filed as inhibitors; 290,000 tested, 0.37% active; AID 1721
#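 0.1 nM LmPK, 0.5 mM PEP, 0.1 mM ADP; 50 mM imidazole pH 7.2, 7 mM MgCl2, 50 mM KCl; 1 h RT. Kinase-Glo luminescence readout, normalized to no-enzyme (full inhibition) and uninhibited wells.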
# A number is an active result; 0 = inactive; ? = inconclusive; - = no result given; + = active, no number; [ ] = dose if it differs, or a comment. Unless noted, calls come from the whole dose curve; as a rule, active = well fitted curve in the direction sought with a large enough effect; inconclusive = small, poorly fitted or top-dose-only effect, or another doubt; inactive = no such curve, though single readings can be large; an effect the other way counts as inactive or inconclusive.
SMILES,Sm TGR inh,Shiga toxin inh,FBPA Giardia inh,TbPYK inhibitor,Cycloheximide cs,LmPK inh
CCN(CC)S(=O)(=O)c1ccc(C(=O)Nc2cc3oc4ccccc4c3cc2OC)cc1,0,0,0,0,0,0
Cc1cc(C(=O)OCC(N)=O)c(C)n1-c1ccccc1,0,41,0,0,33,0
O=[N+]([O-])c1ccccc1CSc1nc2ccccc2o1,0,75,0,0,40,0
Cc1ccc(-n2ncc3c2CCCC3NC(=O)c2csnn2)cc1C (stereo not drawn),0,60,0,0,19,0
COc1cnn(-c2ccccc2)c(=O)c1N(C)C,0,0,0,0,0,0
Nc1c(-c2cccc(Cl)c2)cnn1-c1ccccc1,0,70.5,0,0,45.1,0
O=C(Nc1cccc(F)c1)c1ccc(-c2ccccc2Cl)o1,?,105.1,0,0,66.2,0
C#Cc1ccc(C(=O)NCc2ccc(N3CCCC3=O)cc2)cc1,0,0,0,0,0,0
O=C(CN1CCC(NC(=O)Nc2ccccc2)CC1)Nc1ccccc1F,0,0,0,0,0,0
Cc1c(-c2ccccc2)oc2c(C(=O)N3CCN(c4ccccc4F)CC3)cccc2c1=O,0,0,0,0,0,0
CC1=CC2=NC(=O)/C(=C\c3cc(C)n(-c4ccc(F)cc4)c3C)C(=N)N2O1,0,0,0,0,0,0
O=C(CCCCCn1c(=O)[nH]c2ccsc2c1=O)NCc1ccc2c(c1)OCO2,0,0,0,0,0,0
COCCN=c1scc(-c2cccs2)n1/N=C/c1ccc(O)c(O)c1O,40µM,55,?,?,32,0
COCc1cc(Sc2ccc(Cl)cc2)nc(C)n1,-,0,0,0,0,0
CCOc1ccc(N(CC(=O)NCc2ccc(OC)cc2)S(C)(=O)=O)cc1,0,55.6,0,0,33.6,0
Cc1ccccc1Nc1nc(N)nc(CCl)n1,?,51.8,0,0,34.3,0
COc1ccc(C(CNC(=O)CN2C(=O)NC3(CCCC3)C2=O)N(C)C)cc1 (stereo not drawn),0,0,-,0,25,0
CCOC(=O)Cc1csc(NS(=O)(=O)c2ccc([N+](=O)[O-])cc2)n1,0,0,0,0,0,0
Cc1cccc(N(CC(=O)NCc2ccco2)S(=O)(=O)c2ccccc2)c1,-,-,-,0,-,-
Cc1ccc(Cl)cc1NS(=O)(=O)c1ccc(N2CCCCS2(=O)=O)cc1,0,-,-,0,-,-
O=C(N/N=C/c1ccc(Cl)cc1)c1n[nH]c2c1CCCC2,0,82.6,0,0,40.9,0
c1ccc(-c2nc(-c3ccncc3)no2)cc1,0,148,0,0,70,14µM
CNc1ccc(/C=C\CCCO)cn1,-,-,-,0,-,-
O=c1cc(CSc2ccc(Cl)cc2)[nH]c2[nH]n(-c3ccccc3)c(=O)c12,44.7µM,0,0,0,0,0
COc1ccccc1C(=O)OCC(=O)c1cccc([N+](=O)[O-])c1,0,0,0,0,28,0
SMILES,Sm TGR inh,Shiga toxin inh,FBPA Giardia inh,TbPYK inhibitor,Cycloheximide cs,LmPK inh
COc1ccc(Cl)cc1NC(=O)Nc1cnccn1,0,0,0,0,0,0
Cc1coc2cc3oc(=O)c(CC(=O)NCc4ccccc4)c(C)c3cc12,0,-,-,0,-,-
Cc1ccc(O)c(NC(=O)CCSc2nc(-c3ccco3)cc(C(F)(F)F)n2)c1,0,-,-,0,-,-
CCCCCCCCCCCCCCCC(=O)NCCc1c[nH]c2ccccc12,0,0,0,0,0,0
CCOC(=O)N1CCN(CC(=O)NC(=O)Nc2ccc3c(c2)OCCO3)CC1,0,-,-,0,-,-
O=C(CNCC1CCCO1)Nc1ccc(N2CCCCCC2)cc1 (stereo not drawn),0,43,?,0,23,0
Fc1ccc2nc(Nc3nc4cc5c(cc4s3)OCCO5)sc2c1,0,25,0,0,62,0
c1csc(CNc2ccc3c(c2)OCCO3)c1,0,93,?,0,111,0
CC1(C)CC(=O)C(CS(=O)(=O)c2ccccc2)=C(O)C1,1µM,0,-,0,0,0
CC(C)c1nn2c(=O)cc(COC(=O)c3cccc(NC(=O)c4ccccc4F)c3)nc2s1,0,-,-,0,-,-
CCOC(=O)c1sc(NC(=O)c2cc(-c3ccc(F)cc3)on2)c(C(=O)OCC)c1C,0,-,-,0,-,-
C=CCN1C=C(C(C)=O)C(=O)CC1,-,-,-,0,-,-
Cc1ccc(NC(=O)COC(=O)CNC(=O)c2ccc3ccccc3c2)c([N+](=O)[O-])c1,0,0,0,0,0,0
O=C(Nc1nc(N2C(=O)c3ccccc3C2=O)n(-c2ccccc2)n1)c1ccc(F)cc1,?,0,0,0,0,0
CC1CCCN(C(=O)c2ccc(COc3ccccc3Br)cc2)C1 (stereo not drawn),0,0,0,0,9.1,0
Cc1ccc(CCNC(=O)CCn2nc(-c3ccc(C)cc3)ccc2=O)cc1,0,-,-,0[15.4 µM],-,-
CC1=C(C(=O)NCc2cccc(Cl)c2)C2(CCCCCC2)OC1=O,0,-,-,0[15.4 µM],-,-
CCOc1ccc(NC(=O)Cn2c(=O)n(Cc3ccccc3)c(=O)c3sc4ccccc4c32)cc1,0,-,-,0,-,-
O=C(CSc1ccc(-c2ccccn2)nn1)c1ccc(F)cc1,0,51,?,0,33,0
COC(=O)c1c(SC)nc2ccccc2c1OCc1ccccc1Cl,0,-,-,0,-,-
Cc1ccc(NC(=O)CCC(=O)N2Cc3ccccc3Oc3ncccc32)cc1,0,-,-,0,-,-
Cc1cc(C(F)(F)F)n2ncc(-c3ccc(F)cc3)c2n1,0,0,0,0,0,0
O=C(O)C1=C[C@H](c2ccc(C(F)(F)F)cc2)C[C@H](OCc2ccc(CO)cc2)O1,50µM,0,0,0,0,0
CCCCSc1nnc(-c2ccc(OC)cc2)n1C,0,60,0,0,65,0
COc1cccc2c1C(=O)O/C2=C/c1ccc2c(c1)OCO2,0,71.2,0,-,43.1,0
